Most compounds without a hit are left out; they make up all but 2.3% or so of the library.
Pol iota inh: blocks human DNA polymerase iota activity; hit rate 1% among 390,000; AID 588590; Pol iota fluorescent replication assay, 10 min; Q9UNA4; Potency, µM (highest dose often 115 µM), for inactives: at the top dose activity, negative = inhibition, most hits filed as inhibitors; note: potency is the fitted concentration of half-maximal effect
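Fluorescent replication assay read twice, at 0 min and 10 min after adding 50 nM (final) substrate. Enzyme (10 nM) and compounds were first incubated 15 min at room temperature; enzyme-free buffer wells were negative controls.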
WRN inhibitor: inhibitors of human WRN helicase; hit rate 0.46% among 360,000; WRN helicase unwinding, fluorescent forked duplex, kinetic; Potency, µM (series often up to 114 µM), for the others: top-dose activity change, negative = inhibition, most hits filed as inhibitors; Q14191; note: potency is the fitted concentration of half-maximal effect; % is set by controls: 0 for no effect and ±100 for the full control effect; nearly all actives have a fitted effect of over 55% in size
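Screening of the MLSMR collection measured strand separation of a quenched forked DNA duplex (100 nM) by 20 nM WRN with 2 mM ATP, all final. Compounds were preincubated with enzyme 15 min at room temperature.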
Pol eta inh-1: inhibitors of human DNA polymerase eta. AID 588591. recombinant Pol eta, fluorescent DNA replication assay. Q9Y253. hit rate 1.2% among 390,000. Potency, µM (doses to about 114 µM), for inactives: top-dose activity change, negative = inhibition, actives largely listed as inhibitors; note: potency is the fitted concentration of half-maximal effect; % is set by controls: 0 for no effect and ±100 for the full control effect
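Fluorescent replication assay: 50 nM final substrate added after a 15 min room-temperature compound preincubation with 10 nM enzyme. Signal taken at 0 min and again at 10 min.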
Pol beta inh: blocks human DNA polymerase beta activity; P06746; Pol beta primer extension/strand displacement, fluorescence kinetic; Potency, µM (top dose mostly 114 µM), inactives show top-dose activity change, negative = inhibition, most hits filed as inhibitors; hit rate 1.3% among 340,000; AID 485314; note: potency is the fitted concentration of half-maximal effect; % is set by controls: 0 for no effect and ±100 for the full control effect
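Enzyme-only controls used 10 nM Pol beta; buffer lacking enzyme served as negative control. Compound preincubated 15 min, then 50 nM substrate added; 0 and 10 min reads at room temperature.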
Pol kappa inh-1: inhibitors of human DNA polymerase kappa; purified Pol kappa, fluorescent DNA synthesis assay, 10 min; Potency, µM (top dose mostly 107 µM), inactives show top-dose activity, negative = inhibition, hits mostly inhibitors; hit rate 0.53% among 400,000; AID 588579; note: potency is the fitted concentration of half-maximal effect; % is set by controls: 0 for no effect and ±100 for the full control effect
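Inhibition of 10 nM Pol kappa is measured by a fluorescent read-out at 0 and 10 min following addition of 50 nM substrate (final), with a 15-min room-temperature compound preincubation.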
TbPGK inh: TbPGK inhibition, hit validation; Potency, µM (doses to about 57.5 µM), without a hit: at the highest dose activity change, negative = inhibition, hits mostly inhibitors; shares compounds with Pol kappa inh-1; hit rate 79% among 500; TbPGK coupled GAPDH assay, Kinase-Glo luminescence; note: potency is the fitted concentration of half-maximal effect; % is set by controls: 0 for no effect and ±100 for the full control effect; nearly all actives have a fitted effect of over 65% in size
Target sequence (P07378 whole entry, looked up): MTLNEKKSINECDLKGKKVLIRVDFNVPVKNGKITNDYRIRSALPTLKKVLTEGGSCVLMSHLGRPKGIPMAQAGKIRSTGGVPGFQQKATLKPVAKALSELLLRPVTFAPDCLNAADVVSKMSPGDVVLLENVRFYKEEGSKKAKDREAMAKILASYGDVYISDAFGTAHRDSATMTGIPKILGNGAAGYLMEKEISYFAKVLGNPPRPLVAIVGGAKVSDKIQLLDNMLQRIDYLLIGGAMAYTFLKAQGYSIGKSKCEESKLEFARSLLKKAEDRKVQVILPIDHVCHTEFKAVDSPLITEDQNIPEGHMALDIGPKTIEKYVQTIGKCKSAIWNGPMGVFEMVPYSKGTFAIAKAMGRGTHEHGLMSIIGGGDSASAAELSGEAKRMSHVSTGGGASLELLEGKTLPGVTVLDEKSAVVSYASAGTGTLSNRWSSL
POLI cherry-pick: Human Pol iota inhibitor confirmatory assay | shares compounds with Pol kappa inh-1 | Pol iota primer extension, TAMRA/BHQ fluorescence | Potency, µM, hits mostly inhibitors | hit rate 77% among 1,500; note: potency is the fitted concentration of half-maximal effect
GALK confirm: confirmation of human galactokinase (GALK) inhibitors; AID 2015; Potency, µM (doses to about 115 µM), inactives show at the highest dose activity, negative = inhibition, usual class: inhibitors; purified GALK, Kinase-Glo ATP depletion luminescence; shares compounds with Pol eta inh-1; hit rate 70% among 150
GALK redox cs: counter-screen for GALK inhibitors: redox cycling H2O2 generation | hit rate 40% among 150 | shares compounds with Pol eta inh-1 | Potency, µM (doses to about 115 µM), for inactives: at the highest dose activity change, negative = H2O2 signal, most hits filed as inhibitors | Phenol red-HRP H2O2 redox cycling, absorbance 600 nm | AID 2035
HEK293 viability: HEK-293 cytotoxicity, GALK inhibitor secondary; shares compounds with Pol eta inh-1; HEK-293 viability, ATP luminescence (CellTiter-Glo), 24/48 h; Potency, µM (highest dose often 46.1 µM), for the others: at the top dose activity change, negative = cytotoxicity, usual class: inhibitors; hit rate 10% among 170; AID 2547; note: potency is the fitted concentration of half-maximal effect; % is set by controls: 0 for no effect and ±100 for the full control effect
Pol kappa inh-2: confirmation of human DNA polymerase kappa inhibitors | shares compounds with Pol eta inh-1 | Potency, µM, usual class: inhibitors | hit rate 76% among 920 | purified Pol-kappa, fluorescent strand-displacement substrate; note: potency is the fitted concentration of half-maximal effect
Pol eta inh-2: Pol eta (human) inhibition, cherry-pick confirmation; shares compounds with Pol eta inh-1; Pol eta primer extension, TAMRA/BHQ fluorescence, 10 min; Potency, µM, most hits filed as inhibitors; hit rate 64% among 2,600; note: potency is the fitted concentration of half-maximal effect
Numbers without * were called inactive; [ ] = remark or other dose. Calls come from the whole dose curve; as a rule, active = well fitted curve in the direction sought with a large enough effect; inconclusive = small, poorly fitted or top-dose-only effect, or another doubt; inactive = no such curve, though single readings can be large; an effect the other way counts as inactive or inconclusive.

Results for Cc1ccc2ccc(C(Nc3ccccn3)c3ccccc3)c(O)c2n1 (centres undefined) ?
Pol iota inh: 23%; WRN inhibitor: -4%; Pol eta inh-1: -6%; Pol beta inh: 26%; Pol kappa inh-1: -19%

What do the screens show for `Cn1nc(-c2cccnc2)nc2c(=O)n(C)c(=O)nc1-2`?
Pol iota inh: -85%; Pol kappa inh-1: -7%; POLI cherry-pick: 1.7*; Pol eta inh-2: 2.4*

Results for O=C1c2ccc3c4c(ccc(c24)C(=O)N1NC(=O)C(F)(F)F)CC3 ?
Pol iota inh: 22µM*; WRN inhibitor: inconclusive; Pol eta inh-1: 79µM*; Pol beta inh: -1%; Pol kappa inh-1: 18µM*; POLI cherry-pick: 42*; Pol eta inh-2: 17*

What do the screens show for `Cc1ccc(-n2nc3c(c2NC(=O)c2c(-c4ccccc4Cl)noc2C)CSC3)cc1`?
Pol iota inh: inconclusive; WRN inhibitor: -13%; Pol eta inh-1: 7%; Pol beta inh: 1%; Pol kappa inh-1: -7%

Results for Cc1ccc(NC(=O)Cn2cc(S(=O)(=O)Cc3ccc(F)cc3)c3ccccc32)cc1Cl ?
Pol iota inh: 79µM*; Pol eta inh-1: 18µM*; Pol beta inh: 25µM*; Pol kappa inh-1: inconclusive; POLI cherry-pick: 47*; Pol eta inh-2: 43*

Results for NC(=S)NN=Cc1ccc(-c2ccc(S(=O)(=O)Nc3ncccn3)cc2)o1 ?
Pol iota inh: inconclusive; WRN inhibitor: 25µM*; Pol eta inh-1: 3.2µM*; Pol kappa inh-1: 20µM*; POLI cherry-pick: inconclusive; Pol kappa inh-2: inconclusive; Pol eta inh-2: 9.5*

Results for COc1ccc2c(C)nc(Nc3nc(C)c(C)c(=O)[nH]3)nc2c1 ?
Pol iota inh: 8%; WRN inhibitor: 2%[57.1 µM]; Pol eta inh-1: inconclusive; Pol beta inh: 200%; Pol kappa inh-1: 11%; POLI cherry-pick: 53*; Pol eta inh-2: 76*

What do the screens show for `CC(C)(O)c1ccccc1CC[C@@H](SCC1(CC(=O)O)CC1)c1cccc(/C=C/c2ccc3ccc(Cl)cc3n2)c1`?
Pol iota inh: 45µM*; WRN inhibitor: -7%[11.6 µM]; Pol eta inh-1: inconclusive; Pol kappa inh-1: -35%; POLI cherry-pick: inconclusive; Pol kappa inh-2: 84*

How did C=CC(=O)N1C/C(=C/c2ccc(F)cc2)C(=O)/C(=C\c2ccc(F)cc2)C1 do in these assays?
Pol iota inh: 11µM*; WRN inhibitor: 40µM*; Pol eta inh-1: 10µM*; Pol kappa inh-1: 79µM*; TbPGK inh: 5.8µM*; POLI cherry-pick: 60*; Pol eta inh-2: 76*

What do the screens show for `O=C(C1COc2ccccc2O1)N1CCc2ccccc21` (centres undefined)?
Pol iota inh: 45µM*; WRN inhibitor: inconclusive; Pol eta inh-1: 79µM*; Pol beta inh: 32µM*; Pol kappa inh-1: inconclusive; POLI cherry-pick: 75*; Pol eta inh-2: inconclusive

How did Cc1[nH][nH]c(=O)c1C(c1ccc(-c2ccccc2C(=O)O)o1)c1c(C)[nH][nH]c1=O do in these assays?
Pol iota inh: 10µM*; WRN inhibitor: -19%[11.6 µM]; Pol eta inh-1: 11µM*; Pol beta inh: 10µM*; Pol kappa inh-1: inconclusive; POLI cherry-pick: 47*; GALK confirm: -11%; GALK redox cs: 6.7µM*; HEK293 viability: 6%; Pol eta inh-2: 27*

Results for O=C(N/N=C/c1ccc(O)cc1O)C(=O)N/N=C/c1ccc(O)cc1O ?
Pol iota inh: inconclusive; WRN inhibitor: -8%[11.6 µM]; Pol eta inh-1: -18%; Pol beta inh: inconclusive; Pol kappa inh-1: -14%; POLI cherry-pick: 9.5*; Pol eta inh-2: 17*

What do the screens show for `Cc1ccc(NC(=O)Cn2c(=O)c3cccn3c3ccccc32)c(C)c1`?
Pol iota inh: 29%; WRN inhibitor: 1%; Pol eta inh-1: 0%; Pol beta inh: 13%; Pol kappa inh-1: -5%

What do the screens show for `O=C(O)c1ccc(NC2=C/C(=N/S(=O)(=O)c3ccccc3)c3ccccc3C2=O)cc1`?
Pol iota inh: inconclusive; WRN inhibitor: inconclusive; Pol eta inh-1: 8.9µM*; Pol beta inh: -24%; Pol kappa inh-1: -11%; POLI cherry-pick: 19*; GALK confirm: inconclusive; GALK redox cs: 6µM*; HEK293 viability: 11µM*; Pol eta inh-2: 21*

What do the screens show for `C/C(=N\Nc1ccc(Cl)c(C(=O)O)c1)c1ccc[nH]1`?
Pol iota inh: 45µM*; WRN inhibitor: inconclusive; Pol eta inh-1: 14µM*; Pol beta inh: 32µM*; Pol kappa inh-1: 45µM*; POLI cherry-pick: 53*; Pol eta inh-2: 27*

Results for C/C=C(\C)NNC(=O)Cc1ccc(OC)cc1 ?
Pol iota inh: 42%; Pol kappa inh-1: -17%

What do the screens show for `O=C(Nc1cc(C(F)(F)F)ccc1Cl)c1cc(S(=O)(=O)NCc2ccccc2)ccc1F`?
Pol iota inh: 1%; Pol eta inh-1: -11%; Pol beta inh: 6%; Pol kappa inh-1: -7%[60.1 µM]

Compound activity as filed in PubChem BioAssay.
